Tau fibril FP – blocks human tau fibril formation measured by polarization; P10636; K18 P301L tau heparin fibrillization, Alexa594 FP, 6 h; Potency, µM (highest dose often 57.7 µM), for the others: top-dose activity, negative = inhibition, most hits filed as inhibitors; actives 0.39% (n = 280,000); further: nearly all actives have a fitted effect of over 55% in size
Target sequence (P10636 561-689 P618L limits assumed): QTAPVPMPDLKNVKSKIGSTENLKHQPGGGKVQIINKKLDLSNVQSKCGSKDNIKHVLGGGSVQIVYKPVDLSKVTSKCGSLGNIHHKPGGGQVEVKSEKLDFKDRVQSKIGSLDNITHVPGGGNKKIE
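Human K18 P301L fragment (15 uM unlabeled plus 0.24 uM Alexa 594-labeled) in 100 mM sodium acetate pH 7 with compound, aggregation induced by 20 uM heparin for 6 hr at 37 C. ThT (30 uM) added for 1 hr, then Alexa 594 FP read.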
Tau ThT inhib – blocks human tau fibril formation measured by thioflavin T; P10636; recombinant tau K18 P301L, heparin-induced fibrillization, ThT fluorescence; Potency, µM (top dose mostly 57.4 µM), inactives show top-dose activity, negative = inhibition, most hits filed as inhibitors; actives 2.1% (n = 270,000); AID 1460; further: nearly all actives have a fitted effect of over 55% in size
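Tau K18 P301L fragment (15 uM unlabeled plus 0.24 uM Alexa 594-labeled) in 100 mM sodium acetate pH 7 with compound, fibrillization induced by 20 uM heparin for 6 hr at 37 C. Thioflavin T (30 uM) added, fluorescence read after 1 hr (ex 450, em 510 nm).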
Tau fluor cs – counter-screen for tau fibril formation inhibitors. tau K18 P301L Alexa594 fluorescence, heparin fibrillization. Potency, µM (doses to about 57.7 µM), for inactives: top-dose activity change, negative = decrease. actives 0.93% (n = 280,000). AID 1463; further: nearly all actives have a fitted effect of over 55% in size
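Human tau K18 P301L (15 uM unlabeled, 0.24 uM Alexa 594-labeled) in 100 mM sodium acetate pH 7 with 20 uM heparin, 6 hr at 37 C. ThT 30 uM added, 1 hr ambient; Alexa 594 FP and total fluorescence read at 555/632 nm.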
Sfp inh – blocks B. subtilis Sfp PPTase activity | Q9F4F7 | Biochemical Sfp PPTase activity, qHTS | Potency, µM, without a hit: largest response in the series, negative = inhibition, hits mostly inhibitors | actives 3.5% (n = 310,000) | AID 1490;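 further: the enzyme is Sfp with the accession as filed and its product quenches rhodamine fluorescence; 0% = enzyme reaction without inhibitor and -100% = no enzyme wells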
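Reaction rates are the 30-min fluorescence difference (ex 525, em 598 nm) in wells containing 15 nM Sfp, 5 uM rhodamine-CoA and 12.5 uM BHQ-2-YbbR at pH 7.6 with 10 mM MgCl2.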
VDR inhibitor – vitamin D3 receptor (human) inhibition; P11473; VDR-SRC2-3 peptide fluorescence polarization, 2 h; Potency, µM, without a hit: max response, negative = inhibition, most hits filed as inhibitors; actives 0.93% (n = 400,000)
Target sequence (P11473 whole entry, looked up): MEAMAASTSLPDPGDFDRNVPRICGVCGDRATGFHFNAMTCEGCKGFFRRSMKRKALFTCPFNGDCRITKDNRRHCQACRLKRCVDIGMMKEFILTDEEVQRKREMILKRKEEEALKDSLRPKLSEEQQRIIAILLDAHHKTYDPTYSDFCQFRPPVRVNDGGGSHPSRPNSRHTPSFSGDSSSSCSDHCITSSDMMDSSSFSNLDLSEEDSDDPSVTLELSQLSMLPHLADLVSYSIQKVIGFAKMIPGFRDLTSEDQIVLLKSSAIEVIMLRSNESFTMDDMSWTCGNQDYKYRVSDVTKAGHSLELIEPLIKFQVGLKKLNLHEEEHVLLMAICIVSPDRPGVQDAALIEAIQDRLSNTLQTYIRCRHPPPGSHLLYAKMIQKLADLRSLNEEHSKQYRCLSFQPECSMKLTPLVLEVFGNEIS
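Measured by FP: displacement of SRC2-3 coactivator peptide from VDR by library compounds, following a two-hour ambient incubation.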
PLK1 PBD block – PLK1 (human) polo-box domain binding inhibition; P53350; Plk1 PBD binding of FITC phosphopeptide, fluorescence polarization; Potency, µM, without a hit: max response, negative = inhibition, most hits filed as inhibitors; actives 2.8% (n = 360,000); further: series mostly up to about 57 µM; nearly all actives have a fitted effect of over 65% in size
Active calls of the source: *; u = inconclusive; x = no result given; [ ] = another dose, or the depositor's remark. This is a sample that favours compounds with a hit; in the whole collection about 6% have one here. The call rests on the fitted dose curve; in most records, active means well fitted curve in the direction sought with a large enough effect; inconclusive means small, poorly fitted or top-dose-only effect, or another doubt; inactive means no such curve, though single readings can be large; an effect the other way counts as inactive or inconclusive. Unless noted, on the % scale 0 is the no-effect control and ±100 the full control effect; potency means the concentration at half of the fitted maximal effect.

SMILES | Tau fibril FP | Tau ThT inhib | Tau fluor cs | Sfp inh | VDR inhibitor | PLK1 PBD block
CCN(CC(=O)Nc1cc(Cl)ccc1C)C(=O)c1nc2nc(C)cc(C)n2n1 | x | x | x | x | 9.9% | -13.2%
Cc1[nH]n(-c2ccccc2)c(=O)c1C(C[N+](=O)[O-])c1ccc(F)cc1 (centres undefined) | 5.5% | u | -2.9% | 2.0% | u | u
CC(C)COc1ccc(-c2nn(-c3ccccc3)cc2C(=O)Nc2nccs2)cc1 | 14.1µM* | 14.8% | u | 14.9% | -2.7% | 1.3%
O=C(CN1C(=O)CCC1=O)Nc1nc(-c2ccccn2)cs1 | -1.4% | -5.0% | -2.4% | 50.1µM* | -19.8% | -12.6%
O=C(NCc1nc(-c2ccc(C(F)(F)F)cc2)no1)Nc1cc(Cl)cc(Cl)c1 | 15.8µM* | x | u | 24.8% | -13.8% | -2.7%
O=C1c2ccccc2C(Nc2ccc(S(=O)(=O)N3CCCCC3)cc2)N1Cc1ccco1 (centres undefined) | 8.1% | -17.4% | -21.4% | 39.8µM* | u | -9.9%
COc1cccc2c1C(=O)c1c(O)c3c(c(O)c1C2=O)C[C@@](O)(C(=O)CO)C[C@@H]3O[C@H]1C[C@H](N)[C@@H](O)[C@H](C)O1 | x | x | x | x | -8.6% | u
COc1ccc2oc(=O)c(-c3csc(Nc4cccc(O)c4)n3)cc2c1 | -3.9% | 12.6µM* | 6.31µM*[quencher] | u | 1.2% | -5.2%
Cc1ccc(CNC(=O)c2c[nH]n3c(=O)c(Cc4ccc(F)cc4Cl)c(C)nc23)cc1 | -5.0% | 28.2µM* | u | x | -7.7% | x
Oc1ccc(N=Cc2ccc(OCc3ccccc3)cc2)cc1 | 12.6µM* | 3.98µM* | u | u | u | u
CNC(=O)OCc1nc(SC2CCCCO2)n(C)c1COC(=O)NC (centres undefined) | x | x | x | x | x | -13.5%
Cc1[nH]c(=S)c(C#N)c(C)c1Cc1ccccc1 | 1.3% | 6.9% | 10.0% | 17.8µM* | u | 0.0%
COc1ccc(OCCn2cc(/C=N/NC(=O)c3ccncc3)c3ccccc32)cc1 | 15.1% | u | 12.6µM*[quencher] | -13.1% | -5.3% | 3.8%
COc1ccccc1/C(C)=N/NC(=O)c1nnn(-c2nonc2N)c1C(C)C | x | x | x | 6.7% | u | 11.9µM*
COc1ccc(N/N=C(\C#N)C(=N)SCc2ccccc2)cc1 | 5.1% | 14.1µM* | u | -13.0% | u | -4.0%
O=C(CSc1ccc(-c2ccco2)nn1)c1cccc([N+](=O)[O-])c1 | -8.3% | u | -21.5% | 14.1µM* | u | -24.4%
CCc1ccc(CNC(=O)Cn2nc(C)c3c(C)n(-c4ccc(C)cc4)nc3c2=O)cc1 | -9.2% | -7.0% | -2.1% | x | -3.2% | x
Cc1ccc(S(=O)(=O)c2nc(N3CCOCC3)sc2Cl)cc1 | -4.8% | -11.0% | -9.6% | 50.1µM* | 18.1% | -21.1%
CCc1ccccc1NC(=O)c1cc(S(=O)(=O)N2CCCC2)cn1C | 0.1% | -10.5% | -12.2% | x | 3.7% | x
CCc1cc(C(=O)Nc2sc(C)c(CC)c2C#N)no1 | u | 28.2µM* | u | x | 79.4µM* | x
NC(=O)NCC(N)C(=O)O (centres undefined) | -1.7% | -9.0% | -7.0% | -12.5% | 10.9% | x
COC(=O)c1ccc2nc(-c3ccc(Cl)cc3)c(Cc3ccsc3)n2c1 | x | x | x | x | x | 3.4%
CCN1CCN(C(=S)c2ccc([N+](=O)[O-])cc2)CC1 | -5.8% | -1.4% | 3.2% | 12.6µM* | 70.8µM* | 11.9µM*
CN1C(=O)C(N=Nc2ccc([N+](=O)[O-])cc2)SC1=S (centres undefined) | x | x | x | x | -0.7% | 13.4µM*
O=C(Nc1cccc2nsnc12)c1ccc(-c2cccc(Cl)c2)o1 | -1.0% | u | -17.7% | 25.1µM* | u | u
SMILES | Tau fibril FP | Tau ThT inhib | Tau fluor cs | Sfp inh | VDR inhibitor | PLK1 PBD block
Cc1ccc(-c2cc3ncc(C(=O)c4cc([N+](=O)[O-])ccc4O)cn3n2)cc1 | 2.8% | 10µM* | -29.1% | x | -22.1% | x
C[C@H]1COc2c(N3CCN(C)CC3)c(F)cc3c(=O)c(C(=O)NCc4ccco4)cn1c23 | -6.3% | -3.0% | -5.2% | -2.2% | 2.6% | x
Cc1cccc2c1-c1sc(C(=O)NCCCN3CCN(c4ccccc4F)CC3)cc1CO2 | -3.3% | u | -29.9% | x | 0.3% | x
CN1CCc2c1nc1ccccc1c2N=C1CCCN1Cc1ccccc1 | -1.0% | -1.2% | -0.3% | -8.1% | -20.3% | 21.2µM*
COc1ccc(C2CC(=O)c3cc(-c4nc(-c5cccc(Cl)c5)cs4)c(=O)[nH]c3C2)cc1OC (centres undefined) | -12.9% | -12.1% | -9.0% | x | -9.0% | x
O=C(COc1ccc(Cl)cc1)Nc1cnn(Cc2c(Cl)cccc2Cl)c1 | -14.3% | -4.7% | -19.7% | -5.6% | 89.1µM* | -8.6%
O=c1[nH]c2ccccc2c2oc(CCl)nc12 | u | u | -14.5% | 6.31µM* | -16.0% | u
CN=c1scc(-c2ccc(F)cc2)n1/N=C/c1ccc(O)c(O)c1 | -0.5% | 10µM* | 17.8µM*[quencher] | 56.2µM* | -4.1% | -7.0%
COCCCN1C(=O)C(CC(=O)NCCN2CCOCC2)CC(C(=O)N(C)C)=C1C (centres undefined) | x | x | x | x | x | -4.2%
CCc1ccc2oc(-c3cccc(NC(=O)c4ccc(N5CCC(C)CC5)c([N+](=O)[O-])c4)c3)nc2c1 | -22.0% | u | -17.9% | x | -20.6% | x
COC(=O)[C@@]1(Cc2ccc(F)cc2)[C@H]2c3cc(C(=O)N(C)C)n(Cc4ccc(C(F)(F)F)nc4)c3C[C@H]2CN1C(=O)c1ccccc1 | -0.9% | -17.5% | -9.2% | 12.2% | x | x
O=C(NC(c1cccnc1)c1ccc2c(c1)OCO2)C1CCN(CCOc2ccc(Cl)cc2Cl)CC1 (centres undefined) | x | x | x | x | x | -4.0%
NC(=O)C1CCN(C(=O)c2ccc(NC(=O)c3nsc4ccccc34)cc2)CC1 | -1.4% | 3.8% | 2.9% | x | -8.0% | x
COc1ccccc1N1CCN(S(=O)(=O)c2c(C)sc3ncn(CC(=O)N(C)c4ccc(C(C)C)cc4)c(=O)c23)CC1 | 6.3% | -15.5% | -21.2% | x | -21.7% | x
Cc1ccn2c(NC(=O)c3ccccc3)c(-c3ccccc3)nc2c1 | x | x | x | 6.5% | -6.6% | 7.5%
CC[C@@]1(O)C(=O)OCc2c1cc1n(c2=O)Cc2cc3c([N+](=O)[O-])cccc3nc2-1 | x | x | x | 22.8% | 3.8% | x

Compound activity: PubChem BioAssay, National Center for Advancing Translational Sciences (NCATS)
